From PubChem BioAssay
BoNT-A LC inh2: BoNT/A light chain protease inhibitors, primary screen, biochemical, flow cytometry, MLPCN library; Botulinum neurotoxin type A light chain protease (Clostridium botulinum A str. ATCC 3502); multiplex microsphere protease substrate cleavage; inhibition, % at 10 µM; hit rate 0.17% among 360,000; AID 588499, 2011
BoNT F protease: BoNT/F light chain protease inhibitors, primary screen, biochemical, flow cytometry, MLPCN library. hit rate 0.22% among 360,000. inhibition, % at 10 µM. Multiplex microsphere protease cleavage assay. AID 588497, 2011. Botulinum neurotoxin type F light chain protease (Clostridium botulinum); in the data active = inhibition above about 35%, passing the limit was not always enough; inconclusive = no clear call, values can overlap the other calls
Autofluor counter: compound fluorescence in toxin protease inhibitor counterscreen; hit rate 3.1% among 360,000; AID 624483; fluorescence intensity (no concentration beside the values); compound autofluorescence counterscreen, microsphere flow cytometry; hits give high values; in the data active = fluorescence intensity above about 16000; inconclusive = no clear call, values can overlap the other calls
Anthrax LF inh2: Bacillus anthracis LF protease inhibitors, primary screen, biochemical, multiplex microsphere, MLPCN library | hit rate 0.12% among 360,000 | AID 588501, 2011 | multiplex microsphere protease cleavage assay | inhibition, % at 10 µM
Target sequence (P15917 whole entry, looked up): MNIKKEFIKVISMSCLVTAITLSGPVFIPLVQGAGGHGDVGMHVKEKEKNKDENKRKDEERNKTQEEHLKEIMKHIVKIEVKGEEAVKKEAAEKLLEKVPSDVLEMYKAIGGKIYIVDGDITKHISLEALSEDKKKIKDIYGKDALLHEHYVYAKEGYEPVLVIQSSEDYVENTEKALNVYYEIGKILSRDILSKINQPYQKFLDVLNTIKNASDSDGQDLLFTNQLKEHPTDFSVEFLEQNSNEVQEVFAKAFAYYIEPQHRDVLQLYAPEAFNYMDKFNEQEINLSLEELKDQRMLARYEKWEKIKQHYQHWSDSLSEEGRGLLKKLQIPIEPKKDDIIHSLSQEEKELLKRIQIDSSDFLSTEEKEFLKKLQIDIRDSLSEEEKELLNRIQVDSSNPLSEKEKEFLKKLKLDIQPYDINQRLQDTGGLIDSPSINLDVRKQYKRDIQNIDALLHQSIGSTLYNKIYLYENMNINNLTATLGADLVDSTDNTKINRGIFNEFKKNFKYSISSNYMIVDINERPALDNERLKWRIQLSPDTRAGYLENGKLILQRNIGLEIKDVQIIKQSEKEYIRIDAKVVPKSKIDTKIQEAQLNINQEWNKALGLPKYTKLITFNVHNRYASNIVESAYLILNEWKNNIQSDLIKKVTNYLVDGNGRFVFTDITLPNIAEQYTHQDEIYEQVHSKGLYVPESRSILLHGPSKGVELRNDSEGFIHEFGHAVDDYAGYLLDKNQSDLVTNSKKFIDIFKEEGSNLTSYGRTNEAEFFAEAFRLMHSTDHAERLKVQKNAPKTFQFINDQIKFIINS
SSB-PriA inh: inhibitors of Klebsiella pneumoniae PriA binding to SSB C-terminal tail, primary screen, biochemical, AlphaScreen. inhibition, % at 33 µM. hit rate 0.6% among 430,000. AlphaScreen SSBct-PriA binding, biotinylated peptide. PriA–SSB C-terminal tail interaction (Klebsiella pneumoniae); in the data active = inhibition mostly above about 37%, no sharp cut-off; inactive = mostly below about 20%
Numbers stand for hits. Hits are enriched below; roughly 3.1% of the tested compounds scored in any of these assays. Rule as the data show it, unless noted: active = inhibition above about 30%; inconclusive = no clear call, values can overlap the other calls; inactive = below that.

For CCCc1cc(C(=O)Nc2cc(C)on2)no1 the results were BoNT-A LC inh2 inactive, BoNT F protease inactive, Autofluor counter inactive, Anthrax LF inh2 inactive and SSB-PriA inh inactive.
Screening COc1ccc(OCC(=O)NNc2c3ccccc3nc3ccccc23)cc1 returned BoNT-A LC inh2 inactive, BoNT F protease inactive, Autofluor counter 16716, Anthrax LF inh2 inactive and SSB-PriA inh inactive.
Screening O=C1c2ccccc2C(=O)N1CCc1nc(-c2ccc(Cl)cc2)no1 returned BoNT-A LC inh2 inactive, BoNT F protease inactive, Autofluor counter 21023, Anthrax LF inh2 inactive and SSB-PriA inh inactive.
For COC(=O)c1nc(NC(=O)c2ccccc2Cl)n[nH]1 the results were BoNT-A LC inh2 inactive, BoNT F protease inactive, Autofluor counter 22352, Anthrax LF inh2 inactive and SSB-PriA inh inactive.
Screening CCNCCOC(c1ccccc1)c1ccccc1 returned BoNT-A LC inh2 inconclusive, BoNT F protease inactive, Autofluor counter 18751, Anthrax LF inh2 inactive and SSB-PriA inh inactive.
`CCCS(=O)(=O)N1CCCC(c2nnc(-c3cccs3)o2)C1` (stereo not given) gave SSB-PriA inh inactive.
CN(CC1CCCO1)S(=O)(=O)c1ccc(C(=O)Nc2nc(-c3ccccn3)cs2)cc1 (stereo not given) was read as BoNT-A LC inh2 inactive, BoNT F protease inactive, Autofluor counter inactive, Anthrax LF inh2 inactive and SSB-PriA inh 43.9.
`Cc1ccc(CN(Cc2cccnc2)C(=O)CN2C(=O)COc3ccccc32)o1` gave BoNT-A LC inh2 inactive, BoNT F protease inactive, Autofluor counter inactive, Anthrax LF inh2 inactive and SSB-PriA inh inactive.
Screening CCOC(=O)C1=C(C)NC(=O)C(C(N)=O)C12CCCCC2 (stereo not given) returned BoNT-A LC inh2 inactive, BoNT F protease inactive, Autofluor counter inactive, Anthrax LF inh2 inactive and SSB-PriA inh inactive.
`O=C(CSc1nccc(=O)[nH]1)Nc1ccc(F)c(Cl)c1` gave BoNT-A LC inh2 inconclusive, BoNT F protease inactive, Autofluor counter 24003, Anthrax LF inh2 inactive and SSB-PriA inh inactive.
Cc1ccc(NC(=S)N2CCN(C(=O)C3CCCO3)CC2)c(C)c1 (stereo not given) was read as BoNT-A LC inh2 inconclusive, BoNT F protease inactive, Autofluor counter 22658, Anthrax LF inh2 inactive and SSB-PriA inh inactive.
O=C(NNc1ccc([N+](=O)[O-])cc1)C12CC3CC(CC(C3)C1)C2 was read as BoNT-A LC inh2 inactive, BoNT F protease inactive, Autofluor counter 20243, Anthrax LF inh2 inactive and SSB-PriA inh inactive.
CCCN1CCCc2cc(CCNS(=O)(=O)c3cc(C)c(C)cc3OC)ccc21 was read as SSB-PriA inh 60.
For O=C(Cl)c1cc(Cl)ccn1 the results were SSB-PriA inh 83.
For CCc1nc2ccccc2n1Cc1ccccc1OC the results were BoNT-A LC inh2 inactive, BoNT F protease inactive, Autofluor counter inactive, Anthrax LF inh2 inactive and SSB-PriA inh inactive.
`CC(NC(=O)c1cc(-c2cccs2)on1)c1ccccc1` (stereo not given) gave BoNT-A LC inh2 inconclusive, BoNT F protease inactive, Autofluor counter 16362, Anthrax LF inh2 inactive and SSB-PriA inh inactive.
Cc1cccc(NC(=O)Cn2nnc3ccccc32)n1 was read as SSB-PriA inh inactive.
For Cn1c(-c2sc(=S)n(-c3ccccc3)c2N)nc2ccccc21 the results were BoNT-A LC inh2 inactive, BoNT F protease inactive, Autofluor counter inactive, Anthrax LF inh2 inactive and SSB-PriA inh inactive.
`Cc1cc(C)c2c(n1)sc1c(=O)n(CC(=O)NCc3ccc4c(c3)OCO4)cnc12` gave SSB-PriA inh inactive.
For CC(=O)COc1ccc2c(C)c(C)c(=O)oc2c1 the results were BoNT-A LC inh2 inactive, BoNT F protease inactive, Autofluor counter inactive, Anthrax LF inh2 inactive and SSB-PriA inh inactive.
`Cc1cc(S(=O)(=O)NCc2ccc(S(N)(=O)=O)cc2)c(C)s1` gave BoNT-A LC inh2 inactive, BoNT F protease inactive, Autofluor counter 21825, Anthrax LF inh2 inactive and SSB-PriA inh inactive.
`CCc1ccccc1NC(=O)COc1ccc(OC)cc1` gave SSB-PriA inh inactive.
For COc1ccccc1OCC(=O)N/N=C1/SCC(=O)N1Cc1ccccc1 the results were BoNT-A LC inh2 inactive, BoNT F protease inactive, Autofluor counter 22284 and Anthrax LF inh2 inactive.
For O=C(c1cc2ccccc2oc1=O)N1CCOCC1 the results were BoNT-A LC inh2 inactive, BoNT F protease inactive, Autofluor counter inactive, Anthrax LF inh2 inactive and SSB-PriA inh inactive.
